# Laboratory results taken from PubChem BioAssay AID1209 (Sanford-Burnham Center for Chemical Genomics, 2008).
# Screen size: about 190,000 compounds; about 810 (0.43%) were called active. The list comes from a sample in which actives are over-represented; it also holds similar structures and randomly drawn compounds. Unmarked numbers belong to inactive results. No stated cut-off is given here; in the data, active means inhibition above about 50%; inactive means the rest.
# Molecular target: Mannose-6-phosphate isomerase (Homo sapiens) (UniProt P34949)
# Sequence (P34949 whole entry, looked up): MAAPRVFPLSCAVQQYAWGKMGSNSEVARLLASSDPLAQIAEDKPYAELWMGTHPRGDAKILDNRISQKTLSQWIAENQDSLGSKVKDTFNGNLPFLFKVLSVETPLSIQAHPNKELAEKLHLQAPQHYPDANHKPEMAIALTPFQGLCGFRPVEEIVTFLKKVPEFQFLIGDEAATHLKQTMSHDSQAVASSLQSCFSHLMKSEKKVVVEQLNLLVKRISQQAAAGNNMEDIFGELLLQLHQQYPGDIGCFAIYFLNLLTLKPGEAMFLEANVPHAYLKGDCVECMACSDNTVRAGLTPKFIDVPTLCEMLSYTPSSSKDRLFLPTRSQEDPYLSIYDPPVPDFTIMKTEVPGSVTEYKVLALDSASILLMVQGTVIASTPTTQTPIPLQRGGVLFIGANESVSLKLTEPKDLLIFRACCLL
# Assay: inhibitors of human PMI, primary screen, biochemical, fluorescence intensity, coupled assay (AID 1209);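 further: plate controls were DMSO vehicle for no effect and wells lacking substrate for full effect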
# Settings: purified PMI enzyme, at 20 µM, active compounds read high
row,Structure (SMILES),inhibition
1,c1ccc(C2COC(c3cccs3)=N2)cc1 (centres undefined),9.4%
2,C=CCOc1c(Cl)cc(CNc2ccc3[nH]c(=O)[nH]c3c2)cc1OC,26.3%
3,CCOC(=O)C1=C(C)N[C@@]2(O)c3ccccc3C(=O)[C@@]12O,21%
4,CN(C)/C=C1/Oc2c(ccc3ccccc23)C1=O,21.5%
5,CCCCN=C1C([N+](=O)[O-])=CC=C2C1=NC1(CCCCC1)N2O,31.3%
6,COc1ccc(-c2nc3ccccc3c(=O)n2NC(=S)N(C)C)cc1,57.4% (active)
7,C=CCn1c(NCCOC)nc2c1c(=O)n(C)c(=O)n2C,-2.8%
8,CCOC(=O)C(C)n1cnc2c(nnn2-c2cccc(Cl)c2)c1=O (centres undefined),-9.6%
9,COc1ccc(C2C(C#N)=C(N)Oc3n[nH]c(C)c32)cc1Cn1cc([N+](=O)[O-])cn1 (centres undefined),7.7%
10,COc1ccc(S(=O)(=O)N2CC(O)CC2C(=O)OCC(=O)Nc2ccc(Cl)cn2)cc1 (centres undefined),13.3%
11,CCN(CC(=O)NCCc1ccc(S(N)(=O)=O)cc1)Cc1nc2cc(OC)c(OC)cc2c(=O)[nH]1,-4.3%
12,COc1cccc(C2CC(=O)N3CN(c4ccccc4F)CSC3=C2C#N)c1 (centres undefined),16%
13,CCCCOc1ccc(C(=O)N/N=C/c2ccc(OCCN3CCCCC3)c(OC)c2)cc1,5.7%
14,COc1cccc(NC(=O)Nc2ccc3nsnc3c2)c1,1.7%
15,CCCCN(C(=O)c1ccc(NC(=O)C(C)C)cc1)c1ccccc1,8.2%
16,Cn1c(=O)c2c(nc(CN3CCOCC3)n2CCCO)n(C)c1=O,-8.2%
17,COc1ccc2c(c1)-c1nc(NC(=O)c3ccco3)sc1CC2,23.9%
18,CCOCC(=O)Nc1nc2ccc(OCC)cc2s1,-3%
19,CCN(CC)CCNCc1ccc(-c2ccc(Cl)cc2)o1,-7%
20,Cc1nn(C)c(C)c1CS(=O)(=O)c1ccccc1,-8.9%
21,N#CCCN(C(=O)CSc1ccc2c(c1)OCCO2)c1ccccc1,3.1%
22,O=C(CCNC(=O)c1ccco1)Nc1ccc(Cl)cc1,4.4%
23,O=c1oc2c(O)c(O)cc3c(=O)oc4c(O)c(O)cc1c4c23,67.5% (active)
24,COc1ccc2ccccc2c1C1CC(=O)N2CN(Cc3ccco3)CSC2=C1C#N (centres undefined),46.4%
25,COc1cc(/C=N/NC(=O)c2ccncc2)ccc1OCCN1CCCCC1,-4.3%

row,Structure (SMILES),inhibition
1,COc1cc(-c2nnc(SCc3ccccc3Cl)o2)cc(OC)c1OC,23.4%
2,Cc1cccc(Nc2ncnc3c2cnn3C)c1,10.3%
3,Cc1ccc(OCC(=O)N/N=C/c2ccco2)cc1,-1.5%
4,CCOc1cc(/C=N/O)ccc1OCc1ccc(F)cc1,-0.3%
5,O=C(/C=C/Sc1ncn[nH]1)c1ccc(Cl)cc1,50.3% (active)
6,FC(F)(F)c1ccc2c(c1)n(Cc1ccccc1)c1[n+]2CCCCC1,63.9% (active)
7,S=c1[nH]c2ccc(Cl)cc2[nH]1,50.2% (active)
8,CCN1C(=O)S/C(=C/c2ccc(Sc3nc4ccccc4[nH]3)o2)C1=O,56.4% (active)
9,COc1cc2c(C#N)c(N3CCN(C)CC3)nc(N)c2c(N)n1,42.5%
10,O=[N+]([O-])c1ccc2c(c1)ncn2-c1ccccc1,-3.3%
11,COCCn1cc(C(=O)c2cc(Br)ccc2O)cc(C#N)c1=O,-5.8%
12,COC(=O)C1=NN(c2ccccc2)C2(S1)SC(C(C)=O)=C(C)N2c1ccccc1 (centres undefined),9.2%
13,Cc1ccc(S(=O)(=O)NCC(=O)N(CC(=O)NC(C)(C)C)Cc2cccs2)cc1,-16%
14,c1ccc(CC2CCN(Cc3nc(-c4ccccc4)no3)CC2)cc1,16.3%
15,CNC(=O)c1ccccc1F,6.4%
16,COc1ccc(C(NC(=O)/C=C\c2ccco2)c2ccc(OC)c(OC)c2)cc1 (centres undefined),3.2%
17,O=c1c2ccccc2c2ccccc2c(=O)n1-c1ccccc1,3.9%
18,COc1ccccc1CNc1ccc(C(=O)O)cc1,1.8%
19,CCOc1ccc(OCC)c(NC(=O)CN2CCN(CC)CC2)c1,57.9% (active)
20,CC1(C)N=C(SCC(=O)Nc2ccc(Cl)cc2Cl)C(c2ccccc2)=N1,8.5%
21,CCn1c(CCc2ccccc2)n[nH]c1=S,-3%
22,COC(=O)C(N)Cc1ccc(O)c(O)c1 (centres undefined),56.9% (active)
23,C=CCc1ccccc1OCCOc1ccc([N+](=O)[O-])cc1/C=N/NC(N)=O,3.8%
24,CCOc1ccc(NC(=S)Nc2ccc3nsnc3c2)cc1,46.4%
25,O=C(COc1ccccc1O)N1CCN(C(=O)c2ccco2)CC1,4%

row,Structure (SMILES),inhibition
1,CSc1ccccc1NC(=O)c1cc(-c2cccnc2)nc2ccc(Br)cc12,-3%
2,COc1ccc(-c2csc(NC(=O)C3CC(=O)N(c4ccc5c(c4)OCCO5)C3)n2)cc1 (centres undefined),5.8%
3,Cc1cc(-c2nsc(=O)o2)c(S(C)(=O)=O)s1,53.2% (active)
4,CCOC(=O)CSc1nc2ccccc2c(=O)n1CC1COc2ccccc2O1 (centres undefined),-3.8%
5,COC(=O)/C(C(C)=O)=C(\C=C\N(C)C)N(C)C,1%
6,Cc1cccc(C)c1NC(=O)C1c2cccc[n+]2CC(=O)N1Cc1cccs1 (centres undefined),-7.5%
7,Nn1cnnc1N/N=C\c1ccc(-c2ccccc2[N+](=O)[O-])o1,82.5% (active)
8,CCCCCNC(=O)c1ccc2c(=O)[nH]c3c(C(=O)NCC4CCCO4)sc(=S)n3c2c1 (centres undefined),10.4%
9,S=C(c1ccc(-c2ccccc2Cl)o1)N1CCOCC1,70.8% (active)
10,O=c1cc(CN2CCOCC2)c2c(ccc3ccccc32)o1,1.2%
11,Cc1ccc(C(C)(C)C)cc1S(=O)(=O)NC(=O)c1ccccc1,-10.8%
12,Cc1[nH]n(-c2cccc3ccccc23)c(=O)c1C=Nc1ccc2[nH]c(=O)[nH]c2c1,14.6%
13,OC1(c2ccc(F)cc2)CCN(Cc2ccccc2)C1 (centres undefined),-8.8%
14,COc1cc(/C=C(\C#N)c2nc3ccc(C)cc3[nH]2)cc([N+](=O)[O-])c1O,46.2%
15,CCC(=O)NC(=S)Nc1ccc(NC(=O)COc2ccccc2)cc1,10.1%
16,CCSc1c(-c2ccccc2)nc2c(C)cccc2c1C(=O)O,4.5%
17,C(=Nc1cccc2c(N=Cc3ccco3)cccc12)c1ccco1,82.9% (active)
18,CCn1c(SCC(=O)N2CCN(c3ccc(F)cc3)CC2)nnc1-c1ccncc1,8.1%
19,O=c1[nH]c(-c2ccncc2)nc2ccccc12,71.3% (active)
20,CC[n+]1c(/C=C/C=C/N(C(C)=O)c2ccccc2)sc2cc(OC)ccc21,-17.8%
21,Oc1cccc(/C=N/Nc2cc(N3CCCC3)nc(N3CCCC3)n2)c1,41.2%
22,Cc1ccc(-c2cn3c(n2)SCC3)cc1,-3.8%
23,CCOC(=O)c1c(NC(=S)Nc2ccc(Cl)cc2)sc(C)c1C,-3.5%
24,COc1ccc(-c2c(C)n([O-])c3c([n+]2=O)CCC3)cc1OC,8%
25,CCn1c(C)nc2cc(C(=O)OC(C(F)(F)C(F)F)C(F)(F)C(F)F)ccc21,18.2%

row,Structure (SMILES),inhibition
1,CC(Sc1nnc(COc2ccc([N+](=O)[O-])cc2)n1C)C(=O)O (centres undefined),0.2%
2,CC1=NOC(=O)/C1=C/c1ccc(-c2ccc(Cl)cc2)o1,21.9%
3,Cc1ccc(NCc2ccc(O)c3ncccc23)cc1,50.8% (active)
4,Cc1c(Cc2ccccc2)c(=O)oc2c(O)c(O)ccc12,77.6% (active)
5,CCOC(=O)c1sc(NC(=O)C2CCCO2)c(C(=O)OCC)c1C (centres undefined),11.4%
6,Cc1cc(C)n(C(=O)c2ccncc2)n1,6.1%
7,Cn1c(SCC(=O)C(C)(C)C)nnc1-c1ccncc1,6%
8,CC[n+]1c(/C=C/Nc2ccccc2)oc2ccccc21,1.7%
9,COc1ccc(C(=O)CNc2ccccc2C#N)cc1,-2.6%
10,CCOC(=O)N1CCN(S(=O)(=O)c2cc(C)c(C)cc2C)CC1,-3.8%
11,CC(C)(C)c1cc(=O)n(-c2ccccc2)[nH]1,64.7% (active)
12,COc1ccc(-c2cc(=O)c3c(O)c(OC)c(O)cc3o2)cc1,0.6%
13,Oc1c(/C=N/c2ncn[nH]2)ccc2ccccc12,14.9%
14,Oc1ccc(Br)cc1/C=N/N1CCN(Cc2ccccc2)CC1,6.6%
15,O=C(/C=C/c1ccc(O)c(O)c1)c1ccc(S(=O)(=O)N2CCCCCC2)cc1,66% (active)
16,COc1cccc(-c2nnc(NC(=O)Cc3cccs3)s2)c1,-3%
17,CCOCCCNC(=O)C(c1ccc(C)cc1)N(Cc1cccs1)C(=O)c1ccccn1 (centres undefined),0.7%
18,CCOC(=O)c1ccc(-n2c(N)c(C(=O)NCC3CCCO3)sc2=S)cc1 (centres undefined),31.5%
19,CC(C)N=c1scc(-c2cccs2)n1/N=C/c1ccc(O)c(O)c1O,75.9% (active)
20,COC(=O)c1cc(-c2ccccc2)n[nH]1,7.7%
21,CCOC(=O)c1c(C2COc3ccccc3O2)csc1NC(=O)c1ccco1 (centres undefined),55.5% (active)
22,CC1=C/C(=N\OS(=O)(=O)c2ccccc2)C=CC1=O,96.1% (active)
23,Nc1[nH]c(=S)[nH]c(=O)c1-c1ccccc1,21.9%
24,COc1ccccc1-n1c(SCC(=O)NC2CCS(=O)(=O)C2)nc2cc([N+](=O)[O-])ccc21 (centres undefined),5.5%
